Shown are actives, neighbours in structure and some others; about 2.9% of the full set was active somewhere.
HIF-2a inh = blocks HIF-2a reporter activity | 786-0 RCC cells HIF-2a reporter, luciferase luminescence, overnight | inhibition, % at 18.8 µM | hit rate 0.72% among 360,000;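 active = inhibition of the luminescence signal of 40% or more relative to plate controls, in a single-dose primary screen at 18.75 µM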
CF NFkB block = inhibitors of cystic fibrosis induced NF-kB; KKLEB NF-kB-GFP reporter, PAF-induced, GFP fluorescence overnight; inhibition, % at 5 µM; hit rate 0.86% among 360,000; AID 588850;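 active = at least 50% inhibition at 5 µM, scaled per plate between neutral and stimulator controls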;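 note: PAF is a Pseudomonas aeruginosa culture filtrate used as stimulus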
LMP1 NFkB inh = reduces LMP1-driven NF-kappaB luciferase signal. inhibition, % at 12.5 µM. hit rate 0.69% among 350,000. LMP1-induced NF-kappaB luciferase reporter cells, luminescence; in the data active = inhibition above about 41%
Peg3 promoter = Peg3 promoter activity inhibition; HeLa PEG-Prom luciferase reporter, luminescence, overnight; inhibition, % at 20 µM; hit rate 1.7% among 360,000;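 active = inhibition of at least 50% at 20 µM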
Shn3 inh set2 = inhibitors of Schnurri-3 3'UTR reporter in osteoblasts | Clone20 osteoblast Shn3 3'UTR firefly luciferase, 24 h | inhibition, % at 12.5 µM | hit rate 0.52% among 360,000 | AID 588674;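 active = mean inhibition of at least 75% with every replicate also reaching 75%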
KKLEB cytotox = counter-screen for CF NF-kB inhibitors: cytotoxicity | hit rate 0.36% among 360,000 | activity change (cytotoxicity), % at 5 µM | KKLEB CF airway cells viability, ATPlite luminescence, overnight; active compounds read low; cells stimulated with P. aeruginosa culture filtrate;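 active = corrected activity change at or below -50% at 5 µM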
Mdm2-MdmX confirm = Mdm2/MdmX (human) interaction inhibition, confirmed; shares compounds with HIF-2a inh; SaOS-2 split-luciferase Mdm2/MdmX complementation, luminescence; inhibition, % at 8 µM; hit rate 99% among 740;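 active = mean inhibition of the luminescence signal across two replicates at or above 26 percent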
Target sequence (O15151 whole entry, looked up): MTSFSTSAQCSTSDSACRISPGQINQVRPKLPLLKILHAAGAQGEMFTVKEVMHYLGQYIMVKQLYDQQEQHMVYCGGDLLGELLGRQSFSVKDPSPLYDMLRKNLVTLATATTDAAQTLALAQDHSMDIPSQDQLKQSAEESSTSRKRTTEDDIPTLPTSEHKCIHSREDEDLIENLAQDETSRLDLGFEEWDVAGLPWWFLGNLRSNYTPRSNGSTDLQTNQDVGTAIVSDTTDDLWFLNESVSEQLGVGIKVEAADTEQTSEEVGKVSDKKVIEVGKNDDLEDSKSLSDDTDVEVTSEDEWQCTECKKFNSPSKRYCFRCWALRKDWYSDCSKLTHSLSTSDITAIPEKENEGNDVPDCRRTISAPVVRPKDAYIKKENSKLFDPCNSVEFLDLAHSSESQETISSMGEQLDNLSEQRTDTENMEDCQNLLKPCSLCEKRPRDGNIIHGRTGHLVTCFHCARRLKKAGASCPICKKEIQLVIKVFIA
Target sequence (Q00987 whole entry, looked up): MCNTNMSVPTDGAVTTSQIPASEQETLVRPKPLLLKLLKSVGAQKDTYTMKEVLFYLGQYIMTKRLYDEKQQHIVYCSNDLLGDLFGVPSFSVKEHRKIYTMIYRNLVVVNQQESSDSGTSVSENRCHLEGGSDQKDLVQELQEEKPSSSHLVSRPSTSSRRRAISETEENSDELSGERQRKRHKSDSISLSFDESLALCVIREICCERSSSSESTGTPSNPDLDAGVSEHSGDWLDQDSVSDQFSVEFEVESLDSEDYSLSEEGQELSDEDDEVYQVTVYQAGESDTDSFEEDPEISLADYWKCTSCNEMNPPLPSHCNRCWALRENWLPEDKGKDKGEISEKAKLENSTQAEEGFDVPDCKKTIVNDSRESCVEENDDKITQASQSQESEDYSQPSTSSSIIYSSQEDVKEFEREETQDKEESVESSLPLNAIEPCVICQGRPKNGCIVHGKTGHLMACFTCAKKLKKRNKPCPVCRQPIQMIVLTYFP
HIF-2a inh conf = HIF-2a inhibition, single concentration confirmation. shares compounds with HIF-2a inh. 786-0 RCC cells, HIF-2a luciferase reporter luminescence, overnight. hit rate 56% among 1,800. AID 651580. inhibition, % at 18.8 µM;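 active = mean inhibition across four replicates of at least 40 percent at the single tested concentration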
HIF-1a cs = HIF-1a inhibition counter-screen for HIF-2a hits; MiaPaCa-2 HIF-1a luciferase reporter, desferoxamine, overnight; hit rate 72% among 1,800; shares compounds with HIF-2a inh; inhibition, % at 18.8 µM;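 active = mean inhibition of the reporter signal across four replicates at the single tested dose of 50% or more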
Of the large screens only hits and unclear results are named; the others gave an inactive call (follow-up assays come after a bar, where shown).

COc1cc(C=CC(=O)c2cc(OC)c(OC)c(OC)c2)cc(OC)c1OC	HIF-2a inh 59.0, Peg3 promoter 71.4 | HIF-2a inh conf 89.3 | HIF-1a cs 104.7
O=S(=O)(/C(=C/c1ccc(C(F)(F)F)cc1)c1nc2ccccc2[nH]1)c1ccccc1	HIF-2a inh 89.9, CF NFkB block 83.5, Peg3 promoter 106.2, KKLEB cytotox -64.2 | HIF-2a inh conf 98.9 | HIF-1a cs 107.1
COc1ccc(C(CNC(=O)CNC(=O)c2cccc(F)c2)N2CCOCC2)cc1 (stereo unspecified)	none
COc1cc(OCc2ccccc2)c(C(=O)/C=C/c2ccc3c(c2)OCO3)c(OC)c1OC	HIF-2a inh 52 | HIF-2a inh conf 40 | HIF-1a cs 53
COC(=O)C1C(=O)C2=C(CC1C)Nc1ccccc1NC2c1cccs1 (stereo unspecified)	none
O=C(O)c1ccc(N/N=C/c2c[nH]c3ccccc23)cc1	HIF-2a inh 51, Peg3 promoter 67 | HIF-2a inh conf 78 | HIF-1a cs 60
CCOC(=O)C(CCCOc1ccc(C(C)CC)cc1)C(=O)OCC (stereo unspecified)	HIF-2a inh 70.5 | HIF-2a inh conf 73.2 | HIF-1a cs 69.0
COc1ccc(N2CCN(C(=N)/C(C(C)=O)=C(\C)O)CC2)cc1	none
CCc1nc2ccc(C(=O)Nc3ccc4c(c3)OCC(=O)N4)cn2c1N(C)C(=O)Cc1ccccc1	none (no result: LMP1 NFkB inh)
O=[N+]([O-])c1ccc(O)c(-c2nc(-c3ccccc3)c(-c3cccs3)[nH]2)c1	CF NFkB block 62, KKLEB cytotox -60 | Mdm2-MdmX confirm 95
O=C(COC(=O)c1ccc(NS(=O)(=O)c2ccc(F)c(F)c2)cc1)NCC1CCCO1 (stereo unspecified)	HIF-2a inh 44.6 | HIF-2a inh conf inactive | HIF-1a cs inactive
C=CCC(O)(CC=C)CNC(=O)C1CCC(=O)N(CCCc2ccccc2)C1 (stereo unspecified)	none
CC(C)(C)CN1CCNC[C@H]1Cc1cccc2ccccc12	none
CCC(C)c1ccccc1N1CC(C(=O)N2CCN(S(=O)(=O)c3cccc([N+](=O)[O-])c3)CC2)CC1=O (stereo unspecified)	none
FC(F)(F)c1nnc(-c2ccccc2)nc1Sc1ccccc1	HIF-2a inh 78.4, Peg3 promoter 71.7 | HIF-2a inh conf inactive | HIF-1a cs 66.6
Cc1ccc(NC(=O)c2nc(S(=O)(=O)Cc3ccccc3C)ncc2Cl)cc1C	HIF-2a inh 93, CF NFkB block 99, Peg3 promoter 108, Shn3 inh set2 96, KKLEB cytotox -98 | Mdm2-MdmX confirm 103
CCCNC(=O)c1nnsc1S(=O)c1ccc(Cl)cc1 (stereo unspecified)	HIF-2a inh 44, CF NFkB block 84, Peg3 promoter 104, Shn3 inh set2 96 | HIF-2a inh conf inactive | HIF-1a cs 99
CCOC(=O)Cc1csc(NC(=S)NC(=O)c2ccccc2)n1	HIF-2a inh 85.3 | HIF-2a inh conf 86.8 | HIF-1a cs inactive
Cc1cc(C(=O)N/N=C/c2cc(Br)ccc2OC(=O)c2ccccc2)n[nH]1	none
S=C(N/N=C/c1ccccc1Cl)Nc1ccccc1	none
CC(C)c1ccc(/C=C(\c2nc3ccccc3[nH]2)S(=O)(=O)c2ccccc2)cc1	HIF-2a inh 90.1, CF NFkB block 93.4, Peg3 promoter 104.5, Shn3 inh set2 91.7, KKLEB cytotox -68.3 | Mdm2-MdmX confirm 103.0 | HIF-2a inh conf 97.8 | HIF-1a cs 104.2
CS(=O)(=O)c1nc(-c2ccc(Br)cc2)cc(-c2ccccc2)c1C#N	HIF-2a inh 97, CF NFkB block 80, Peg3 promoter 113, Shn3 inh set2 98, KKLEB cytotox -66 | Mdm2-MdmX confirm 103 | HIF-2a inh conf inactive | HIF-1a cs 100
CCOC(=O)C1CCCN(C(=O)COc2ccc(C(C)(C)C)cc2)CC1 (stereo unspecified)	HIF-2a inh 47 (no result: LMP1 NFkB inh) | HIF-2a inh conf 58 | HIF-1a cs inactive
CS(=O)c1nc(-c2ccc(Br)cc2)cc(-c2ccccc2)c1C#N (stereo unspecified)	HIF-2a inh 88, Peg3 promoter 106 | HIF-2a inh conf inactive | HIF-1a cs 98
CCN1C(=O)C(CC(=O)Nc2ccc(OC)cc2)N(CCCN2CCN(c3ccc(OC)cc3)CC2)C1=S (stereo unspecified)	none
COc1cccc(F)c1C(C[N+](=O)[O-])c1c(N)n(C)c(=O)n(C)c1=O (stereo unspecified)	HIF-2a inh 88, Peg3 promoter 104 | HIF-2a inh conf 79 | HIF-1a cs 106
CCNc1cc(N2CCCC2)ccc1[N+](=O)[O-]	none
CCCc1nnc(SCC(=O)NC2CCCCC2)n1CCOC	none
O=c1c2cccc3c2c(nn1CN1CCOCC1)-c1ccccc1-3	none
Cc1ccc(Cl)cc1NS(=O)(=O)c1ccc2oc(=O)ccc2c1	none
Cc1ccc(C)c(N2CCN(C(=O)CCC(=O)Nc3nnc(C(F)(F)F)s3)CC2)c1	none
CCC(C)c1ccc(OCc2ccc(C(=O)O)o2)cc1 (stereo unspecified)	HIF-2a inh 55.0 | HIF-2a inh conf inactive | HIF-1a cs inactive
COCCN1CCn2c(nc3cc([N+](=O)[O-])ccc32)C1	HIF-2a inh 69 | HIF-2a inh conf inactive | HIF-1a cs inactive
COC(=O)c1ccc(C(=O)OC)c(-n2c(=O)c3ccccc3c3ccccc3c2=O)c1	HIF-2a inh 45.4 | HIF-2a inh conf 52.0 | HIF-1a cs inactive
O=c1nc(N/N=C/c2ccccn2)cn[nH]1	Shn3 inh set2 inconclusive
COc1ccc(C2=Nn3c(nnc3-c3ccccc3C(F)(F)F)SC2)cc1OC1CCOC1 (stereo unspecified)	none
Cc1c(CCC(=O)NCCCn2ccnc2)c(=O)oc2c(C)c3oc4c(c3cc12)CCCC4	HIF-2a inh 47 | HIF-2a inh conf 63 | HIF-1a cs 59
CCN1CCN(c2ccc(NC(=O)c3ccccc3F)cc2Cl)CC1	none
CCc1ccc(/C=C/C(=O)c2c(C)cc(C)[nH]c2=O)cc1	HIF-2a inh 52, Peg3 promoter 64 | HIF-2a inh conf inactive | HIF-1a cs 54
COCCN(C(=O)CCl)C(C(=O)NC1CCCCC1)c1ccccc1C (stereo unspecified)	HIF-2a inh 65.6, Peg3 promoter 60.3 | HIF-2a inh conf inactive | HIF-1a cs 91.3
O=C(O)c1cccc(-c2nnn(Cc3ccccc3)n2)c1	none

Screens deposited in PubChem BioAssay by several laboratories.
